Source: PubChem BioAssay (National Center for Advancing Translational Sciences (NCATS))
TDP1 cell CPT: DT40-hTDP1 cell growth loss with CPT; AID 686979; 420,000 compounds, 12% hits; Potency, µM (highest dose often 46.2 µM), inactives show top-dose activity change, negative = growth inhibition, usual class: inhibitors; chicken DT40 Tdp1-/-;hTDP1 cells + 20 nM CPT, ATP luminescence, 48 h; note: potency is the fitted concentration of half-maximal effect; nearly all actives have a fitted effect of over 55% in size
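Cell growth measured by CellTiter-Glo luminescence after a minimum 48 h, 37 C compound exposure with 20 nM CPT in Tdp1-knockout DT40 cells stably expressing hTDP1, seeded 400/well; qHTS titration format.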
TDP1 cell noCPT: qHTS for Inhibitors of human tyrosyl-DNA phosphodiesterase 1 (TDP1): qHTS in cells in absence of CPT; 420,000 compounds, 15% hits; DT40 Tdp1-/- hTDP1 cells, no CPT, ATP luminescence, 48 h; Potency, µM (series often up to 46.2 µM), inactives show at the top dose activity change, negative = growth inhibition, usual class: inhibitors; AID 686978, 2013; note: potency is the fitted concentration of half-maximal effect; nearly all actives have a fitted effect of over 55% in size
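Chicken DT40 Tdp1-/- cells stably complemented with human TDP1 were seeded at 400 cells/well with DMSO in place of 20 nM camptothecin. After compound pinning, cells grew at least 48 hr at 37 °C; viability read by CellTiter-Glo luminescence.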
HT1080 IDH1KD tx: toxicity to HT-1080 IDH1 knockdown cells (counter line) | Potency, µM (highest dose often 46.1 µM), for the others: at the top dose activity, negative = toxicity, most hits filed as cytotoxic | 360,000 compounds, 2% hits | HT-1080 IDH1 knockdown viability, ATP luminescence, 48 h | AID 686971;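 note: potency is the fitted concentration of half-maximal effect; 0% = DMSO wells and -100% = cell-free medium wells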
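After a 2 h attachment period, IDH1KD HT-1080 cells took pin-transferred compound for 48 h at 37 °C; ATP-based luminescence after 10 min room-temperature reagent incubation reported viability.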
IL-1B inflam inh: inflammasome signaling inhibition, IL-1 beta readout. THP-1 LPS/ATP IL-1B secretion, AlphaLISA, 16 h; hits give low values. activity change, % at 57.5 µM. 360,000 compounds, 4.7% hits. AID 743279; in the data active = activity change below about -50%; inconclusive = mostly about -30% to -49%
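Secreted IL-1B measured by AlphaLISA bead assay after 16 h compound exposure of THP-1 cells; compounds (final up to 57.5 uM) added 1 h before LPS (250 ng/mL) and ATP (1.25 mM) stimulation; lower signal means less secretion.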
HT1080NT lethal: kills 2HG-producing HT-1080-NT fibrosarcoma cells; HT-1080-NT fibrosarcoma viability, CellTiter-Glo ATP luminescence, 48 h; Potency, µM (series often up to 46.1 µM), for the others: at the top dose activity, negative = less viability, most hits filed as cytotoxic; 360,000 compounds, 1.6% hits; AID 686970;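 note: NT is the 2HG producing partner of a matched IDH1 knockdown line; potency is the fitted concentration of half-maximal effect; 0% = DMSO-treated cells and -100% = media-only wells without cells; nearly all actives have a fitted effect of over 55% in size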
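A 48-hour cytotoxicity screen used HT-1080-NT cells plated 2 hours before compound delivery. ATP-based CellTiter-Glo luminescence measured viability, normalized to DMSO and no-cell controls.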
The depositor's hits bear a star; u = inconclusive; x = no result shown; [ ] = remark or other dose. Most compounds without a hit are left out; they make up all but 19% or so of the library. Unless noted, calls come from the whole dose curve; as a rule, active = well fitted curve in the direction sought with a large enough effect; inconclusive = small, poorly fitted or top-dose-only effect, or another doubt; inactive = no such curve, though single readings can be large; an effect the other way counts as inactive or inconclusive. Unless noted, % is set by controls: 0 for no effect and ±100 for the full control effect.

SMILES	TDP1 cell CPT	TDP1 cell noCPT	HT1080 IDH1KD tx	IL-1B inflam inh	HT1080NT lethal
CCCCCn1c(CCCNC(=O)CC)nc2ccccc21	21µM*	16µM*	1%	38	-2%
CCCn1c(SCC(=O)N2CCc3ccccc3C2)nc2c1c(=O)n(C)c(=O)n2C	u	u	1%	22	4%
Cc1ccc(Cl)cc1Nc1sc(C(=O)c2ccccc2)c(N)c1S(=O)(=O)c1ccccc1	-25%	u	x	x	x
CCOC(=O)c1c(-c2ccc(C)o2)csc1NC(=O)COC(=O)c1cccs1	u	18µM*	-10%	-5	-4%
Cc1cc(C)n2c(NC3CCCC3)c(-c3ccc(F)cc3)nc2n1	u	18µM*	3%	20	12%
CC(C)C[C@H]1CNC(=O)C(=O)N1CC1CCN(CCC(C)c2ccccc2)CC1 (some centres not stated)	-3%	-1%	14%	-15	4%
Cc1ccccc1OCCOC(=O)c1c(-c2ccccc2)noc1C	7.3µM*	18µM*	5.8µM*	64	7.3µM*
O=C(Nc1nc2ccccc2s1)C1CCN(S(=O)(=O)c2cc([N+](=O)[O-])ccc2Cl)CC1	15µM*	15µM*	16µM*	-21	u
CC1CN(C(=O)CCNC(=O)c2ccc(Br)cc2)CC(C)O1 (configuration not stated)	0%	-1%	-2%	-9	-1%
COc1ccc(OC)c2sc(N3CCc4ccccc4C3)nc12	1%	-8%	-23%	0	-3%
COC(=O)c1ccc(OCC2c3cc(OC)c(OC)cc3CCN2C(=O)COc2ccc(Cl)cc2)cc1 (configuration not stated)	21µM*	29µM*	x	x	x
C/C(=N\NC(=O)c1ccccc1[N+](=O)[O-])c1c(O)cc(C)oc1=O	u	u	15%	5	20%
CCc1cccc(-n2c(=O)c3cccnc3n2CC(=O)Nc2ccc(OC)c(Cl)c2)c1	21µM*	26µM*	x	x	x
COC(=O)[C@]12CCCCC=C1N(Cc1cccc3ccccc13)C(=O)[C@H](CC(=O)N1CCCCC1)C2	u	23µM*	u	15	u
O=C(N/N=C/C(Br)=C/c1ccccc1)c1cnccn1	1.6µM*	2.3µM*	u	-99*	u
O=C(OCc1cn([C@@H]2C[C@H](c3ccccc3)N(C(=O)c3cccs3)C[C@H]2O)nn1)c1ccccc1	u	u	4%	-10	-7%
Cc1nnc(SCC(=O)Nc2cccc(S(=O)(=O)N3CCCC3)c2)n1C1CC1	-14%	29µM*	5%	-6	10%
CN1CCN(S(=O)(=O)c2ccc(SCCOc3ccc(Cl)cc3)nc2)CC1	-89%	16µM*	-1%	u	2%
Cc1ccccc1OCC(O)CN1CCN(CCN2C(=O)c3cccc4cccc(c34)C2=O)CC1 (configuration not stated)	u	u	5%	-87*	3%
CCOC(=O)CSc1snnc1C	7%	10%	-3%	7	0%
CCNc1ncc2ncc(=O)n(Cc3ccc(F)cc3)c2n1	18µM*	u	x	x	x
Cn1cccc1C(=O)OCC(=O)NC(=O)NC1CCCCC1	-17%	-3%	6%	0	7%
CCOC(=O)c1c(CNc2ccncc2)n(C)c2cc(Br)c(O)cc12	u	u	3%	-4	12%
Cc1ccccc1NC(=O)CC(C)S(=O)(=O)c1ccc2c(c1)NC(=O)CO2 (configuration not stated)	-14%	8%	21%	10	2%
CCOCCCn1c(=NC(C)=O)c(C#N)cc2c(=O)n3cccc(C)c3nc21	8%	u	3%	x	-1%
SMILES	TDP1 cell CPT	TDP1 cell noCPT	HT1080 IDH1KD tx	IL-1B inflam inh	HT1080NT lethal
C=CCOc1c(Br)cc(CNc2ccc(NC(=O)C(C)C)c(OC)c2)cc1OC	u	18µM*	u	-3	u
COC(=O)c1ccc2nc(C3CCCCC3)c(Cc3ccccc3)n2c1	16µM*	9.2µM*	u	20	u
O=C(Nc1ccccc1N1CCOCC1)c1ccc(F)c(S(=O)(=O)N2CCOCC2)c1	u	-24%	7%	0	9%[9.24 µM]
CC1C(=O)Nc2ccccc2N1C(=O)c1ccccc1 (configuration not stated)	3%	5%	6%	-1	9%
O=C1CN(C(=O)COC(=O)CCC(=O)c2ccc3c(c2)OCCO3)c2ccccc2N1	-5%	7%	-4%	28	-1%
O=C(NC1CC(=O)N(c2ccc(Cl)cc2)C1)c1ccc(S(=O)(=O)N2CCOCC2)cc1 (configuration not stated)	-25%	-26%	x	x	x
Cc1nc2nc(C(F)(F)F)[nH]c2nc1C	0%	6%	3%	17	2%
CCN(CC(=O)Nc1ccc(OC)cc1)C(=O)c1ccc([N+](=O)[O-])cc1	u	u	-4%	17	5%
O=S(=O)(NCc1nc2ccccc2[nH]1)c1ccccc1	7%	28%	9%	-10	u
Cc1cccc(/C(N)=N/OC(=O)c2cccs2)c1	-29%	-23%	2%	22	8%
CCNc1ncc2nc(-c3ccc(F)cc3)c(=O)n(Cc3ccc(F)cc3)c2n1	-14%	5%	x	x	x
Cc1cc(NC(=O)CCSc2ccccc2)ccc1Br	7%	-7%	2%	-67*	3%
CCOC(=O)C1CCN(C(=O)Nc2ccc3c(c2)nc(C)n3C)CC1	-3%	2%	5%	-4	-1%
Clc1ccc(CNc2ccc3nnc(-c4ccccc4)n3n2)cc1	2.1µM*	4.1µM*	7%	-7	-4%
